SENP7 inh: SENP7 protease inhibition | AID 434973 | inhibition, % at 5 µM | 330,000 tested, 1.5% active | Q9BQF6 | recombinant SENP7, Z-RLRGG-aminoluciferin luminescence, 40 min;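 active means inhibition above about 50% at the single test dose, limit read from the data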;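 further: plate controls were DMSO with enzyme for no effect and no enzyme buffer wells for full effect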
Target sequence (Q9BQF6 706-1050 limits assumed): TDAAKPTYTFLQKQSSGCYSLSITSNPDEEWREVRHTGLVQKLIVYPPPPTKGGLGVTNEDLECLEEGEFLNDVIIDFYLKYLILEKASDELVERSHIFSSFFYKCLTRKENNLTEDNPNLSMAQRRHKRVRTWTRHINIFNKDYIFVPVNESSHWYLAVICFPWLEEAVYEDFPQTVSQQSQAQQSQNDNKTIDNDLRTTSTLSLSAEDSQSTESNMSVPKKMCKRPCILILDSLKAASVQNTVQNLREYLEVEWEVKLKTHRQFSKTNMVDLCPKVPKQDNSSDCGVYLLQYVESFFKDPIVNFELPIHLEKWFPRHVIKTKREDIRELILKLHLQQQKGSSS
SENP8 block-1: SENP8 (human) protease inhibition | Q96LD8 | recombinant SENP8, Nedd8 substrate fluorescence | inhibition, % at 20 µM | 360,000 tested, 0.64% active; in the data active means inhibition mostly above about 40%, no sharp cut-off; inactive means mostly below about 27%
Target sequence (Q96LD8 whole entry, looked up): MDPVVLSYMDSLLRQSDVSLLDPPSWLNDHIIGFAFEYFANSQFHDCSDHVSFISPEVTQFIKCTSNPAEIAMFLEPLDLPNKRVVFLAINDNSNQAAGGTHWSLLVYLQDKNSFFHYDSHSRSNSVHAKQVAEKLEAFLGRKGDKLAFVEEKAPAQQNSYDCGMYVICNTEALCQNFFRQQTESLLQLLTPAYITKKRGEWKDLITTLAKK
SENP8 block-2: SENP8 protease inhibition | Q96LD8 | purified SENP8, Z-RLRGG-aminoluciferin cleavage, luminescence | inhibition, % at 10 µM | 330,000 tested, 1.2% active; in the data active means inhibition above about 50%
SENP6 block: blocks the human protease SENP6; AID 2599; Q9GZR1; 330,000 tested, 1.8% active; inhibition, % at 10 µM; Recombinant SENP6 catalytic domain, aminoluciferin luminescence;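 active means inhibition above about 50% at the single tested dose, limit read from the data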;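 further: plate controls were DMSO wells with enzyme for no effect and DMSO wells lacking enzyme for full effect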
HSP90 inh: blocks HSP90-mediated luciferase refolding in reticulocyte lysate. 290,000 tested, 0.91% active. inhibition, % at 5.6 µM. Rabbit reticulocyte lysate, luciferase refolding luminescence, 3 h. AID 1789;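 active means inhibition above the screen-wide mean plus 3 SD, computed separately per campaign, cut at about 16% in these data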;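 further: 0% = DMSO wells and 100% = 60 µM geldanamycin wells; inhibitors lower the luminescence because luciferase stays unfolded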
SENP8 inh conf: confirmation of human SENP8 protease inhibitors; inhibition, % at 25 µM; 1,400 tested, 15% active; purified SENP8, Nedd8-AMC/pro-Nedd8 cleavage fluorescence, 30 min; shares compounds with SENP8 block-1; in the data active means inhibition mostly above about 39%, no sharp cut-off; inactive means mostly below about 34%
Active calls of the source: *. An excerpt weighted towards active compounds, which were near 2.7% of everything screened.

Results for CN1CCN(C(=O)c2ccc(-c3cccs3)s2)CC1 ?
SENP7 inh: 9.3; SENP8 block-1: -478.2; SENP8 block-2: 1.4; SENP6 block: 5.5; HSP90 inh: 2.2

How did COC(=O)COc1cc(OCC(=O)OC)c2c(C)c(Cl)c(=O)oc2c1 do in these assays?
SENP7 inh: -7.7; SENP8 block-1: -340.5; SENP8 block-2: -11.7; SENP6 block: -46.0; HSP90 inh: 0.0

How did CCOc1ccccc1C1CC(c2ccc(F)cc2)Nc2nc(N)nn21 (configuration not stated) do in these assays?
SENP7 inh: -0.2; SENP8 block-1: -14.3; SENP8 block-2: 6.3; SENP6 block: -0.2; HSP90 inh: 5.3

How did COC(=O)c1ccc(C)cc1C1CN=NC12Cc1cc(C)ccc1C2=O (configuration not stated) do in these assays?
SENP8 block-1: 57.4*; SENP8 inh conf: 32.9

How did Cc1ccc(/C=C2\SC(=S)N(CC3CCCO3)C2=O)o1 (configuration not stated) do in these assays?
SENP7 inh: 7.0; SENP8 block-1: 33.6; SENP8 block-2: 6.0; SENP6 block: 8.3; HSP90 inh: 10.5

Results for CC(Nc1c([N+](=O)[O-])c(=O)oc2ccccc12)C(Cl)c1ccccc1 (configuration not stated) ?
SENP7 inh: 4.0; SENP8 block-1: 51.7*; SENP8 block-2: 1.6; SENP6 block: -12.8; HSP90 inh: -1.0; SENP8 inh conf: 10.9

Results for Oc1c(Br)cc(Cl)cc1C=Nc1ccc(N2CCOCC2)cc1 ?
SENP7 inh: -6.7; SENP8 block-1: -18.6; SENP8 block-2: 3.8; SENP6 block: -11.9; HSP90 inh: 8.8

What do the screens show for `O=C(Cc1cccs1)Nc1ccc(F)c(F)c1`?
SENP7 inh: 1.8; SENP8 block-1: 1.2; SENP8 block-2: -1.1; SENP6 block: -21.9; HSP90 inh: 1.3

How did O=C(NCCOc1ccccc1)c1ncn[nH]1 do in these assays?
SENP7 inh: 0.0; SENP8 block-1: 22.8; SENP8 block-2: 0.7; SENP6 block: 6.2; HSP90 inh: -1.9

What do the screens show for `CCOC(=O)C(NC(C)=O)(N1CCOCC1)C(F)(F)F` (configuration not stated)?
SENP7 inh: -1.5; SENP8 block-2: -4.5; SENP6 block: -8.8; HSP90 inh: 1.3

How did Cc1cc(=O)[nH]c(N/N=C/C(C)c2ccccc2)n1 (configuration not stated) do in these assays?
SENP7 inh: 4.1; SENP8 block-1: 46.7*; SENP8 block-2: 0.2; SENP6 block: -15.6; HSP90 inh: 3.9; SENP8 inh conf: -0.1

How did C/C(=C\C(=O)c1cccnc1)Nc1ccc(O)cc1 do in these assays?
SENP7 inh: 11.1; SENP8 block-1: 83.7*; SENP8 block-2: 1.0; SENP6 block: -6.7; HSP90 inh: 5.5; SENP8 inh conf: 16.0

What do the screens show for `COC(=O)CCC(=O)OC1(C)C(=O)C=C2C=C3CCCN3C=C2C1=O` (configuration not stated)?
SENP7 inh: 3.3; SENP8 block-1: 53.4*; SENP8 block-2: 6.4; SENP6 block: 10.9; SENP8 inh conf: 47.0*

Results for CC[C@H](CO)Oc1cc(NCc2cccc(N)c2)c2ncn(C(C)C)c2c1 ?
SENP8 block-1: 55.7*; SENP8 inh conf: 86.8*

Results for Cc1cc(=O)[nH]c(N/N=C/c2ccccc2Cl)n1 ?
SENP7 inh: 4.3; SENP8 block-1: -25.9; SENP8 block-2: -5.7; SENP6 block: -14.4; HSP90 inh: -3.1

Results for CC(C)[C@H](NC(=O)c1ccco1)C(=O)OCC(=O)N1CC(=O)Nc2ccccc21 ?
SENP7 inh: -9.7; SENP8 block-1: 2.7; SENP8 block-2: -1.0; SENP6 block: -9.0; HSP90 inh: 4.2

Results for C=CCc1ccc(OC)c(OC)c1 ?
SENP7 inh: -5.3; SENP8 block-1: 51.9*; SENP8 block-2: 1.3; SENP6 block: -6.5; HSP90 inh: -6.4; SENP8 inh conf: 14.8

What do the screens show for `COC(=O)CNC(=O)c1ccccc1`?
SENP7 inh: 6.6; SENP8 block-1: 50.8*; SENP8 block-2: 0.9; SENP6 block: 4.5; SENP8 inh conf: 5.4

How did CCC(C(=O)OCCOCCN(CC)CC)c1ccccc1 (configuration not stated) do in these assays?
SENP7 inh: 6.8; SENP8 block-1: 11.7; SENP8 block-2: -1.1; SENP6 block: -29.1; HSP90 inh: -1.0

Results for COc1cc2[nH]c(C(=O)Nc3ccc4c(c3)OCCO4)cc2c(OC)c1OC ?
SENP7 inh: -5.5; SENP8 block-1: -28.5; SENP8 block-2: 4.3; SENP6 block: -4.2; HSP90 inh: 7.1

Results for CCOC(=O)c1c(N)n(-c2ccc(N)cc2)c2nc3ccccc3nc12 ?
SENP7 inh: 3.1; SENP8 block-1: -152.0; SENP8 block-2: -5.4; SENP6 block: 15.9; HSP90 inh: -0.5

Results for Cc1ccccc1C(=O)O/N=C/c1c(N2CCOCC2)n(C)c2ccccc12 ?
SENP7 inh: 19.3; SENP8 block-1: -2.8; SENP8 block-2: 3.6; SENP6 block: 25.9; HSP90 inh: -0.3

What do the screens show for `CC(=O)Nc1ccc(Nc2ncc([N+](=O)[O-])c(Nc3ccc(NC(C)=O)cc3)n2)cc1`?
SENP7 inh: -3.7; SENP8 block-1: 43.9*; SENP8 block-2: -4.0; SENP6 block: -5.4; HSP90 inh: -4.4; SENP8 inh conf: 8.4

How did CCOc1cc(N2CCOCC2)c(OCC)cc1NC(=O)C(C)C do in these assays?
SENP7 inh: 1.9; SENP8 block-1: 14.5; SENP8 block-2: -7.2; SENP6 block: 7.6; HSP90 inh: 1.1

What do the screens show for `COCOc1ccc(C2CC(=O)c3c(OCOC)cc(OCOC)cc3O2)cc1` (configuration not stated)?
SENP7 inh: 10.8; SENP8 block-1: 53.6*; SENP8 block-2: -10.0; SENP6 block: -13.8; SENP8 inh conf: -2.4

How did Cc1cc([N+](=O)[O-])nn1CCCC(=O)N1CCN(c2ccccc2)CC1 do in these assays?
SENP7 inh: 0.7; SENP8 block-1: 41.3*; SENP8 block-2: 2.2; SENP6 block: 7.2; HSP90 inh: 4.7; SENP8 inh conf: 9.2

How did CC(C)(C)c1cc(C(=O)NNc2cccc(Cl)c2)n(Cc2ccccc2)n1 do in these assays?
SENP7 inh: -6.4; SENP8 block-1: 42.9*; SENP8 block-2: -4.0; SENP6 block: -8.3; HSP90 inh: 1.4; SENP8 inh conf: 20.0

How did CC1=NN(c2ccc(S(=O)(=O)O)cc2Cl)C(=O)C1 do in these assays?
SENP7 inh: 5.1; SENP8 block-1: 75.6*; SENP8 block-2: -6.4; SENP6 block: 9.3; HSP90 inh: 5.3; SENP8 inh conf: 9.7

Results for Cc1cc(NC(=O)CCC(=O)N(Cc2ccco2)C(C(=O)NC2CCCC2)c2ccccc2C)no1 (configuration not stated) ?
SENP7 inh: -5.1; SENP8 block-1: 59.8*; SENP8 block-2: -5.0; SENP6 block: -17.8; HSP90 inh: 2.1; SENP8 inh conf: 27.3
